According to the emibetuzumab library of Makowski et al. (2022):
The other results are listed elsewhere or left out. How many sequences the whole screen found active is unknown.

B1: VH:VL chains; a variant is named by its letters at X, in order (parent)
chain 1: QVQLVQSGAEVKKPGASVKVSCKASGYTFTDYXMHWVRQAPGQGLEWMGXVNPNXXXTTYNQKFEGRVTMTTDTSTSTAYMELRSLRSDDTAVYYCARXNXLDXWGQGTTVTVSS
chain 2: DIQMTQSPSSLSASVGDRVTITCSVSSSVSSIYLHWYQQKPGKAPKLLIYSTSNLASGVPSRFSGSGSGTDFTLTISSLQPEDFATYYCQVYSGYPLTFGGGTKVEIK

Variants of: B1
Experiment: yeast display scFab, FACS + sequencing
Conditions: with MET
Procedure, shortened: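 A heavy-chain CDR mutant scFab library on yeast was enriched magnetically with HGFR-Fc-coated Protein A beads for two rounds and then by FACS after labelling with 1 nM HGFR-Fc and anti-Myc in PBSB with 1% milk for 3 h at room temperature, gating the top 50% antigen-positive cells. Antigen binding was judged positive if a sequence turned up in both antigen-positive deep-sequencing samples and negative if it turned up only in the input.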

With VTTKSAVA as the variant, how does the antigen binding call read?
Its antigen binding call is “no binding”.

For DRRKAFSA, which antigen binding call is on record?
The antigen binding call was “no binding”.

Which antigen binding call does the source give for VEEEGDAA here?
The antigen binding call was “no binding”.

For VAGGDDVA, which antigen binding call is on record?
Its antigen binding call is “no binding”.

How did the antigen binding call turn out when VEGTGDWD was run?
Its antigen binding call is “no binding”.

VATKGFVV was tested. Which antigen binding call did it give?
The antigen binding call was “no binding”.

How did the antigen binding call turn out when VRARGFVV was run?
The antigen binding call was “binds”.

For VRGRGFVV, which antigen binding call is on record?
Its antigen binding call is “binds”.

How did the antigen binding call turn out when YRGKGYVV was run?
The antigen binding call was “binds”.

For VRGKAFVV, which antigen binding call is on record?
The antigen binding call was “no binding”.

Which antigen binding call does the source give for VRAGADVV here?
Its antigen binding call is “no binding”.

For YRGRGFVV, which antigen binding call is on record?
The antigen binding call was “binds”.

With FEKEADAF as the variant, how does the antigen binding call read?
The antigen binding call was “no binding”.

With ATTGSASF as the variant, how does the antigen binding call read?
Its antigen binding call is “no binding”.

DAETAAAA was tested. Which antigen binding call did it give?
The antigen binding call was “no binding”.

How did the antigen binding call turn out when SRGRGAWA was run?
The antigen binding call was “binds”.

Which antigen binding call does the source give for SRGRGAWS here?
The antigen binding call was “binds”.

Which antigen binding call does the source give for STGTGSGA here?
Its antigen binding call is “no binding”.

SRGRGSGA was tested. Which antigen binding call did it give?
The antigen binding call was “binds”.

Which antigen binding call does the source give for SRGRGAVS here?
Its antigen binding call is “binds”.

With SRGRDAWA as the variant, how does the antigen binding call read?
Its antigen binding call is “no binding”.

How did the antigen binding call turn out when DAGRGAVS was run?
Its antigen binding call is “no binding”.

Which antigen binding call does the source give for SRGRGVGA here?
Its antigen binding call is “no binding”.

VETGNDLV was tested. Which antigen binding call did it give?
The antigen binding call was “no binding”.

STGTGYVF was tested. Which antigen binding call did it give?
Its antigen binding call is “no binding”.

For AAKEGALV, which antigen binding call is on record?
Its antigen binding call is “no binding”.

How did the antigen binding call turn out when AKGRADVY was run?
The antigen binding call was “no binding”.

For YARETAGV, which antigen binding call is on record?
The antigen binding call was “no binding”.

How did the antigen binding call turn out when YKRGDDGD was run?
The antigen binding call was “binds”.

For DRGRDDVD, which antigen binding call is on record?
The antigen binding call was “no binding”.

Which antigen binding call does the source give for YKRGDDLV here?
The antigen binding call was “no binding”.

With DRRGDDGA as the variant, how does the antigen binding call read?
The antigen binding call was “no binding”.

How did the antigen binding call turn out when VRGRDDGV was run?
Its antigen binding call is “no binding”.

How did the antigen binding call turn out when YRGRDDGD was run?
The antigen binding call was “binds”.

How did the antigen binding call turn out when DRAGDDGD was run?
Its antigen binding call is “no binding”.

YTEGDDGD was tested. Which antigen binding call did it give?
Its antigen binding call is “no binding”.

YRRGDDGD was tested. Which antigen binding call did it give?
Its antigen binding call is “binds”.

For AEGGTDVV, which antigen binding call is on record?
Its antigen binding call is “no binding”.

SREAADAV was tested. Which antigen binding call did it give?
The antigen binding call was “no binding”.

VKATAVAV was tested. Which antigen binding call did it give?
Its antigen binding call is “no binding”.

How did the antigen binding call turn out when VKERGDAV was run?
The antigen binding call was “no binding”.

How did the antigen binding call turn out when VEGGGSGV was run?
The antigen binding call was “no binding”.

With VAARGFGS as the variant, how does the antigen binding call read?
Its antigen binding call is “no binding”.

Which antigen binding call does the source give for VKGRADGV here?
Its antigen binding call is “no binding”.

Which antigen binding call does the source give for VKAGGAGS chain 1 G44D here?
Its antigen binding call is “no binding”.

SKGRSDGV was tested. Which antigen binding call did it give?
Its antigen binding call is “no binding”.

VKTGGSWV was tested. Which antigen binding call did it give?
The antigen binding call was “no binding”.

For VKARGAGS, which antigen binding call is on record?
The antigen binding call was “binds”.

For VKEGGAVV, which antigen binding call is on record?
The antigen binding call was “no binding”.

For VGARNSGV, which antigen binding call is on record?
Its antigen binding call is “no binding”.

With VKGRSDGV as the variant, how does the antigen binding call read?
Its antigen binding call is “binds”.

For VKTGGAVV, which antigen binding call is on record?
The antigen binding call was “binds”.

With VKARGSGV as the variant, how does the antigen binding call read?
Its antigen binding call is “binds”.

Which antigen binding call does the source give for SEGTGSSV here?
Its antigen binding call is “no binding”.

How did the antigen binding call turn out when DGGKNAGV was run?
The antigen binding call was “no binding”.

For DTGTGDAA, which antigen binding call is on record?
Its antigen binding call is “no binding”.

For YKKRGAGV, which antigen binding call is on record?
The antigen binding call was “binds”.

With VKARSAGV as the variant, how does the antigen binding call read?
The antigen binding call was “no binding”.

How did the antigen binding call turn out when YKTGGAGV was run?
The antigen binding call was “binds”.

With DKAGGAGV as the variant, how does the antigen binding call read?
The antigen binding call was “no binding”.

VKARGAGV was tested. Which antigen binding call did it give?
The antigen binding call was “binds”.

Which antigen binding call does the source give for YKTGDDGV here?
Its antigen binding call is “no binding”.

YKTKSDGV was tested. Which antigen binding call did it give?
The antigen binding call was “no binding”.

Which antigen binding call does the source give for YEKETAGV here?
Its antigen binding call is “no binding”.

For VKGESAGV, which antigen binding call is on record?
The antigen binding call was “no binding”.

For YKGEGDGV, which antigen binding call is on record?
Its antigen binding call is “no binding”.

Which antigen binding call does the source give for YKARGAGV here?
Its antigen binding call is “binds”.

With YKTGGDGV as the variant, how does the antigen binding call read?
Its antigen binding call is “no binding”.

How did the antigen binding call turn out when FEAESYGV was run?
Its antigen binding call is “no binding”.

How did the antigen binding call turn out when FKATTSGA was run?
The antigen binding call was “no binding”.

FKAGSSGV was tested. Which antigen binding call did it give?
The antigen binding call was “no binding”.

For FKARGSGV, which antigen binding call is on record?
The antigen binding call was “binds”.

For VAGTDAGA, which antigen binding call is on record?
Its antigen binding call is “no binding”.

How did the antigen binding call turn out when SREGGFAA was run?
Its antigen binding call is “no binding”.

How did the antigen binding call turn out when YRRRGYAA was run?
Its antigen binding call is “binds”.

Which antigen binding call does the source give for YRRRGDAA here?
Its antigen binding call is “binds”.

For YRRGSFAA, which antigen binding call is on record?
The antigen binding call was “binds”.

For YRRRGVAA, which antigen binding call is on record?
The antigen binding call was “binds”.

How did the antigen binding call turn out when SRKGGDAA was run?
The antigen binding call was “no binding”.

With VGGGASGV as the variant, how does the antigen binding call read?
Its antigen binding call is “no binding”.

With FTGRAYGF as the variant, how does the antigen binding call read?
The antigen binding call was “no binding”.

Which antigen binding call does the source give for VAGRSDLV chain 1 R67H here?
Its antigen binding call is “no binding”.

How did the antigen binding call turn out when DAKEGAGD was run?
Its antigen binding call is “no binding”.

Which antigen binding call does the source give for VTGEDDWD here?
Its antigen binding call is “no binding”.

VGGGNAGD was tested. Which antigen binding call did it give?
Its antigen binding call is “no binding”.

For YRRRGAAA, which antigen binding call is on record?
The antigen binding call was “binds”.

For YREGGFAA, which antigen binding call is on record?
The antigen binding call was “no binding”.

YRRRGFAA was tested. Which antigen binding call did it give?
Its antigen binding call is “binds”.

How did the antigen binding call turn out when YRRRGYVA was run?
The antigen binding call was “binds”.

Which antigen binding call does the source give for YRRRGAVA here?
Its antigen binding call is “binds”.

Which antigen binding call does the source give for VRAGADVY here?
The antigen binding call was “no binding”.

With YGETGDSV as the variant, how does the antigen binding call read?
The antigen binding call was “no binding”.

With FTETGFGA as the variant, how does the antigen binding call read?
The antigen binding call was “no binding”.

Which antigen binding call does the source give for YRRRGFVA here?
The antigen binding call was “binds”.

How did the antigen binding call turn out when FRERGSAD was run?
The antigen binding call was “binds”.

With YRERGAAD as the variant, how does the antigen binding call read?
Its antigen binding call is “binds”.

With YRERDSAD as the variant, how does the antigen binding call read?
Its antigen binding call is “no binding”.

VRERGSAD was tested. Which antigen binding call did it give?
Its antigen binding call is “binds”.

With YRERGSAD as the variant, how does the antigen binding call read?
The antigen binding call was “binds”.

How did the antigen binding call turn out when YAEGDAAD was run?
Its antigen binding call is “no binding”.

How did the antigen binding call turn out when VEGTSDVV was run?
The antigen binding call was “no binding”.

How did the antigen binding call turn out when DTTGSAVA was run?
Its antigen binding call is “no binding”.

Which antigen binding call does the source give for YEGGGDGA here?
The antigen binding call was “no binding”.

Which antigen binding call does the source give for YKGGGAGA here?
The antigen binding call was “binds”.

With YKGEADGA as the variant, how does the antigen binding call read?
Its antigen binding call is “no binding”.

For FKGGGFGA, which antigen binding call is on record?
Its antigen binding call is “no binding”.

For VKGGGYGA, which antigen binding call is on record?
The antigen binding call was “no binding”.

How did the antigen binding call turn out when YKGGGYGA was run?
The antigen binding call was “binds”.

Which antigen binding call does the source give for VKGGGFGA here?
Its antigen binding call is “no binding”.

Which antigen binding call does the source give for YKGGSAGA here?
The antigen binding call was “binds”.

YTGATAGA was tested. Which antigen binding call did it give?
The antigen binding call was “no binding”.

YRTRGSGF was tested. Which antigen binding call did it give?
Its antigen binding call is “binds”.

How did the antigen binding call turn out when YRRRGSGF was run?
Its antigen binding call is “binds”.

How did the antigen binding call turn out when YRRRGAWF was run?
The antigen binding call was “binds”.

With YRRRGAGF as the variant, how does the antigen binding call read?
The antigen binding call was “binds”.

For FTKASYVY, which antigen binding call is on record?
Its antigen binding call is “no binding”.

With VEARGDWV as the variant, how does the antigen binding call read?
The antigen binding call was “no binding”.

How did the antigen binding call turn out when STRKSYAA was run?
The antigen binding call was “no binding”.

Which antigen binding call does the source give for STKAASWV here?
Its antigen binding call is “no binding”.

For STGTGALA, which antigen binding call is on record?
Its antigen binding call is “no binding”.

FTGGDALA was tested. Which antigen binding call did it give?
Its antigen binding call is “binds”.

FRERGDGA was tested. Which antigen binding call did it give?
Its antigen binding call is “no binding”.

With YRERGALA as the variant, how does the antigen binding call read?
Its antigen binding call is “binds”.

FRERGYGA was tested. Which antigen binding call did it give?
Its antigen binding call is “no binding”.

For YRERGAAA, which antigen binding call is on record?
Its antigen binding call is “binds”.

Which antigen binding call does the source give for VTGGDALA here?
The antigen binding call was “no binding”.

Which antigen binding call does the source give for FRERGALA here?
Its antigen binding call is “binds”.

With YRERNAAA as the variant, how does the antigen binding call read?
Its antigen binding call is “no binding”.

Which antigen binding call does the source give for SGRGNSVD here?
Its antigen binding call is “no binding”.

For VEEEGDVA, which antigen binding call is on record?
The antigen binding call was “no binding”.

How did the antigen binding call turn out when STEEGDWV was run?
Its antigen binding call is “no binding”.

For AEGTNAGD, which antigen binding call is on record?
Its antigen binding call is “no binding”.

For VETGNDAV, which antigen binding call is on record?
The antigen binding call was “no binding”.
